Source: the supplement of paper PMC13380429
A number with no mark means an inactive call.

Tested on: Vero E6 infected with SARS-CoV-2
Test: inhibition of SARS-CoV-2 cytopathic effect; higher = more antiviral protection, active = above 15
Settings: 48 h

Row | SMILES | inhibition of SARS-CoV-2 cytopathic effect (1 nM) | inhibition of SARS-CoV-2 cytopathic effect (8.33 nM) | inhibition of SARS-CoV-2 cytopathic effect (100 nM) | inhibition of SARS-CoV-2 cytopathic effect (833.33 nM) | inhibition of SARS-CoV-2 cytopathic effect (10000 nM)
1 | O=[N+]([O-])O[C@H]1CO[C@H]2[C@@H]1OC[C@H]2O[N+](=O)[O-] [isosorbide-dinitrate] | -1.2% | 2.2% | 2.2% | 1.87% | 3.34%
2 | CCN(CCCOc1ccc2c(Nc3cc(CC(=O)Nc4cccc(F)c4)[nH]n3)ncnc2c1)CCOP(=O)(O)O [barasertib] | -0.38% | 0.9% | -1.02% | -2.03% | -4.38%
3 | COC(=O)C1=C(C)NC(C)=C(C(=O)OC(C)C)[C@@H]1c1cccc2nonc12 [isradipine] | 0.75% | 2.79% | 1.21% | 2.05% | 1.88%
4 | CCn1c2ccccc2c2cc(CNCc3ccccc3OC)ccc21 | 3.14% | 2.16% | 0.25% | -1.14% | -6.1%
5 | O=C(c1cc(S(=O)(=O)Nc2ccccc2F)c(F)cc1Cl)N1CCN2CCC[C@@H]2C1 | 1.66% | 2.06% | 1.64% | 8.06% | -1.59%
6 | CCOC(=O)c1ccccc1OC(=O)CCCCCCCC(=O)Oc1ccccc1C(=O)OCC | 6.82% | 0.93% | -6.73% | -0.1% | -6.2%
7 | CC(C)(O)C(=O)N1CCN(c2ccc(C(F)(F)F)c(C3=C(c4c[nH]c5ccccc45)C(=O)NC3=O)c2)CC1 | -0.88% | -0.68% | -5.41% | -0.21% | 4.03%
8 | OC[C@@H](O)[C@H]1O[C@@H]2O[C@H](C(Cl)(Cl)Cl)O[C@@H]2[C@H]1O [chloralose] | 1.75% | 3.01% | 2.94% | -0.88% | -0.85%
9 | CC1(C)CCC(C)(C)c2cc(C3(c4ccc5cc(C(=O)O)ccc5c4)SCCS3)ccc21 | -0.61% | 2.69% | 1.81% | 1.35% | 2.66%
10 | CC[C@@]1(O)C(=O)OCc2c1cc1n(c2=O)Cc2c-1nc1cc(F)c(C)c3c1c2[C@@H](N)CC3 [exatecan-mesylate] | -2.4% | -0.39% | -7.04% | -15.8% | -20.5%
11 | Nc1nc(=O)n([C@H]2C[C@H](O)[C@@H](CO)O2)cc1F [fdcyd] | 0.4% | 0.55% | -0.04% | 8.53% | -2.15%
12 | O=C(O)Cc1ccc2c(c1)C(=O)c1ccccc1CO2 [isoxepac] | -4.41% | -3.03% | -6.78% | -4.01% | 0.02%
13 | Cc1ccc2nc(N)[nH]c(=O)c2c1Sc1ccncc1 [nolatrexed] | 0.89% | 3.11% | 1.17% | 2.04% | -2.82%
14 | O=C(NCCNCC(O)COc1ccc(O)cc1)N1CCOCC1 (stereo not given) [xamoterol] | -2.07% | -0.88% | -0.13% | 0.01% | 3.26%
15 | Nc1c(-c2cccc(C(F)(F)F)c2)nsc1C(=O)O [amflutizole] | -1.13% | 0.29% | -1.28% | 0.87% | 1.39%
16 | CN(C)C(=O)CCSC(SCCC(=O)O)c1cccc(/C=C/c2ccc3ccc(Cl)cc3n2)c1 (stereo not given) | -1.06% | -1.39% | 3.57% | 1.55% | 5.11%
17 | CC1Nc2ccc(Cl)cc2S(=O)(=O)N1 (stereo not given) | 0.09% | 1.51% | -2.37% | 1.75% | 2.76%
18 | CC(C)C[C@@H](N)C(=O)N[C@H]1C(=O)N[C@@H](CC(N)=O)C(=O)N[C@H]2C(=O)N[C@H]3C(=O)N[C@H](C(=O)N[C@H](C(=O)O)c4cc(O)cc(O)c4-c4cc3ccc4O)[C@H](O)c3ccc(c(Cl)c3)Oc3cc2cc(c3O[C@@H]2O[C@H](CO)[C@@H](O)[C@H](O)[C@H]2O[C@H]2C[C@](C)(N)[C@H](O)[C@H](C)O2)Oc2ccc(cc2Cl)[C@H]1O [norvancomycin] | -0.51% | 2.53% | 11.9% | 1.73% | -2.8%
19 | C1COC(NC(C2CC2)C2CC2)=N1 [rilmenidine] | 2.93% | 3.39% | -2.62% | -3.95% | -6.59%

Row | SMILES | inhibition of SARS-CoV-2 cytopathic effect (1 nM) | inhibition of SARS-CoV-2 cytopathic effect (8.33 nM) | inhibition of SARS-CoV-2 cytopathic effect (100 nM) | inhibition of SARS-CoV-2 cytopathic effect (833.33 nM) | inhibition of SARS-CoV-2 cytopathic effect (10000 nM)
20 | CCCCCCCCCCCCCCCC(=O)OC(CC(=O)[O-])C[N+](C)(C)C (stereo not given) [palmitoylcarnitine] | 0.08% | 0.65% | 0.35% | -1.19% | -9.18%
21 | CC(C)CC(=O)N[C@H](C(=O)N[C@H](C(=O)N[C@@H](CC(C)C)[C@@H](O)CC(=O)N[C@@H](C)C(=O)N[C@@H](CC(C)C)[C@@H](O)CC(=O)O)C(C)C)C(C)C [pepstatin] | 1.4% | 0.77% | -0.17% | -1.52% | -4.53%
22 | CCOC(N)=O [urethane] | -3.1% | -4.31% | -0.41% | -2.2% | 1.53%
23 | CCOc1ccc(-c2nc(-c3cccc4c3CCC4NCCO)no2)cc1OCC (stereo not given) | -0.52% | 0.67% | 1.13% | 0.77% | 5.33%
24 | Cn1c([N+](=O)[O-])cnc1COC(N)=O [ronidazole] | 2.87% | 0.97% | 1.04% | 2.17% | 2.12%
25 | O=C(O)c1cc(=O)c2ccccc2o1 [chromocarb] | -1.09% | -0.13% | -0.55% | 3.21% | -0.51%
26 | CC(C)C[C@@H](N)C1(c2ccc(Cl)cc2)CCC1 | -0.06% | -2.41% | -2.87% | -1.42% | -7.34%
27 | O=C(O[C@H]1C[N+]2(CCCOc3ccccc3)CCC1CC2)C(O)(c1cccs1)c1cccs1 [aclidinium] | -0.75% | -1.25% | -2.4% | 1.93% | 1.6%
28 | NC(=O)N1c2ccccc2CC(O)c2ccccc21 (stereo not given) [licarbazepine] | -1.75% | 1.29% | -0.88% | -6.25% | 0.95%
29 | CC1Sc2c(C(=O)O)c(=O)c3cc(F)c(N4CCNCC4)cc3n21 (stereo not given) [ulifloxacin] | -1.7% | -1.36% | -3.62% | 1.61% | -0.79%
30 | C=Cc1c(C)c2cc3nc(c(CC(=O)O)c4[n-]c(cc5nc(cc1[n-]2)C(C)=C5CC)c(C)c4C(=O)O)[C@@H](CCC(=O)O)[C@@H]3C.[Cu+2] [chlorophyllin-copper] | -0.37% | 2.9% | -1.68% | -0.25% | -2.81%
31 | CC(C)CCC[C@@H](C)[C@H]1CC[C@H]2[C@@H]3CC=C4C[C@@H](O)CC[C@]4(C)[C@H]3CC[C@]12C [cholesterol] | -1.33% | 1.96% | 1.08% | -1.83% | 2.29%
32 | O=C(NCCN1CCC2(CC1)C(=O)NCN2c1cccc(F)c1)c1ccc(F)c(F)c1 | 3.32% | 2.54% | 0.98% | 1.22% | 22% (active)
33 | CC(=O)Nc1cccc(O)c1 [metacetamol] | 1.03% | 5.41% | 3.07% | 4.81% | 4.76%
34 | O=C1C(=O)N(Cc2ccc(Cl)c(Cl)c2)c2ccccc21 [apoptosis-activator-II] | 1.74% | -0.59% | -1.07% | -3.55% | -3.11%
35 | COc1cccc(N2CCN(C3=Nc4c(F)cccc4[C@H](CC(=O)O)N3c3cc(C(F)(F)F)ccc3OC)CC2)c1 [letermovir] | -1.18% | 0.62% | 0.16% | 0.96% | 1.82%
36 | CC[C@@H]1C(=O)N(C)c2cnc(Nc3ccc(C(=O)N[C@H]4CC[C@H](N5CCN(CC6CC6)CC5)CC4)cc3OC)nc2N1C(C)C [volasertib] | 4.01% | -1.24% | -0.02% | -9.3% | -14.9%
37 | OC(CCN1CCCCC1)(c1ccccc1)C1CCCCC1 (stereo not given) [trihexyphenidyl] | -14.3% | -7.63% | -2.35% | -9.38% | -10.1%
38 | O=C1c2cccnc2OC[C@@H]2CCCN12 | 0.83% | 1.33% | 0.65% | 0.64% | -2.21%
